{"source": "PubChem BioAssay AID977608", "origin": "cited, not measured here", "assay": "literature IC50 values for PDB complexes, PDB-derived complexes (AID 977608)", "details": "PDB protein-ligand complexes", "note": "Out of some 4,300 compounds screened, about 4,300 (100%) were called active. No cut-off is given here; in the data, nearly all actives have IC50 up to about 1400 µM. So high a share suggests a set chosen from earlier hits. The list shows a part of the results.", "data": [{"smiles": "O=C(Cc1ccccc1)Nc1nnc(CC=S)s1", "values": [{"measurement": "IC50", "setting": "protein: human glutaminase, PDB entry 3vp1", "result": "3300 nM (active)"}]}, {"smiles": "COc1cc(-c2ccc(NNc3ccc4c(S(O)(O)O)cc(S(O)(O)O)c(N)c4c3O)c(OC)c2)ccc1N=Nc1ccc2c(S(O)(O)O)cc(S(O)(O)O)c(N)c2c1O", "values": [{"measurement": "IC50", "setting": "protein: Macrophage migration inhibitory factor, PDB entry 3u18", "result": "810 nM (active)"}]}, {"smiles": "O=c1cc([C@H]2CCN[C@@H](Cc3ccccc3)C2)o[nH]1", "values": [{"measurement": "IC50", "setting": "protein: plasminogen kringle 1, PDB entry 4cik", "result": "370 nM (active)"}]}, {"smiles": "C[C@@]1(c2cc(NC(=O)c3ccc(Cl)cn3)ccc2F)C[C@@H]2C[C@@H]2C(N)N1", "note": "(stereo not given in full)", "values": [{"measurement": "IC50", "setting": "protein: BETA-SECRETASE 1, PDB entry 4bfd", "result": "96 nM (active)"}]}, {"smiles": "CN(C)c1ccc2c(c1)CCN(c1cccc(-c3cc(Nc4ccc(C(=O)N5CCOCC5)cn4)c(=O)n(C)c3)c1CO)C2=O", "values": [{"measurement": "IC50", "setting": "protein: Tyrosine-protein kinase BTK, PDB entry 4rfy", "result": "100 nM (active)"}]}, {"smiles": "C[C@@H](O[P+](O)(O)O)[C@H](NC(=O)[C@H](CO)NC(=O)[C@H](Cc1cncn1CCCCCCCCc1ccccc1)NC(=O)CCNC(=O)c1ccc(CO)cc1)C(N)=O", "values": [{"measurement": "IC50", "setting": "protein: Serine/threonine-protein kinase PLK1, PDB entry 4whh", "result": "40 nM (active)"}]}, {"smiles": "CC(=O)N[C@@H](Cc1cncn1CCCCCCCCc1ccccc1)C(=O)N[C@@H](CO)C(=O)N[C@H](C(N)=O)[C@@H](C)O[P+](O)(O)O", "values": [{"measurement": "IC50", "setting": "protein: Serine/threonine-protein kinase PLK1, PDB entry 4rcp", "result": "4420 nM (active)"}]}, {"smiles": "C[C@H](O[P+](O)(O)O)[C@H](NC(=O)[C@H](CO)NC(=O)[C@H](Cc1cncn1CCCCCCCCc1ccccc1)NC(=O)CCCNC(=O)c1ccccc1)C(N)=O", "values": [{"measurement": "IC50", "setting": "protein: Serine/threonine-protein kinase PLK1, PDB entry 4whl", "result": "400 nM (active)"}]}, {"smiles": "O=C(C/C=C1\\C=C(C(=O)c2ccc(F)cc2)C=N1)C[C@@H](O)C(=O)O", "values": [{"measurement": "IC50", "setting": "protein: DNA nucleotidylexotransferase, Tdt core, PDB entry 4iqu", "result": "580 nM (active)"}]}, {"smiles": "O=C(NO)c1coc(-c2ccccc2C(F)(F)F)n1", "values": [{"measurement": "IC50", "setting": "protein: METHIONINE AMINOPEPTIDASE, PDB entry 4a6v", "result": "1900 nM (active)"}]}, {"smiles": "CN1CCN(c2ccc(N=C3CC(=O)N(c4ccc(Cl)cc4)N=C3c3ncn[nH]3)cc2)CC1", "values": [{"measurement": "IC50", "setting": "protein: MEMBRANE PRIMARY AMINE OXIDASE, PDB entry 4bty", "result": "20 nM (active)"}]}, {"smiles": "COC1=CC2=C(C(=O)C1)C(=O)O[C@H](C)CCCC(=O)[C@@H](O)[C@@H](O)C/C=C/2", "values": [{"measurement": "IC50", "setting": "protein: Mitogen-activated protein kinase 1, PDB entry 2E14", "result": "80 nM (active)"}]}, {"smiles": "COC1=CC2=C(C(=O)C1)C(=O)O[C@@H](C)CCCC(=O)[C@@H](O)[C@@H](O)C/C=C/2", "values": [{"measurement": "IC50", "setting": "protein: Mitogen-activated protein kinase 1, PDB entry 3w55", "result": "80 nM (active)"}]}, {"smiles": "NC(=O)c1cccc(N)c1", "values": [{"measurement": "IC50", "setting": "protein: Tankyrase-2 TNKS2, PDB entry 4pml", "result": "30000 nM (active)"}]}, {"smiles": "CCOc1ccc2cc(-c3nn(C(C)(C)C)c(N)c3C(N)=O)cnc2c1", "values": [{"measurement": "IC50", "setting": "protein: Calmodulin-domain protein kinase 1 CDPK1, PDB entry 4ona", "result": "7 nM (active)"}]}, {"smiles": "CN(C)CCOc1ccc(-c2cc3c(NCCc4ccc(NC(=O)Nc5ccccc5)cc4)ncnc3o2)cc1", "values": [{"measurement": "IC50", "setting": "protein: Aurora kinase A (T288D mutation), PDB entry 4jbo", "result": "24 nM (active)"}]}, {"smiles": "O=C(Nc1ccccc1)Nc1ccc(CCNc2ncnc3oc(-c4ccc(OCCN5CCC(O)CC5)cc4)cc23)cc1", "values": [{"measurement": "IC50", "setting": "protein: Aurora kinase A (T288D mutation), PDB entry 4jbp", "result": "41 nM (active)"}]}, {"smiles": "CC(C)(O/N=C(\\C(=O)N[C@H](C=O)[C@@H](CNC(=O)NCc1cc(=O)c(O)cn1O)NS(O)(O)O)c1csc(N)n1)C(=O)O", "values": [{"measurement": "IC50", "setting": "protein: Penicillin-binding protein 3, PDB entry 4l0l", "result": "54 nM (active)"}]}, {"smiles": "CCN1CCN(c2nc(O)c(Cc3ccc(Cl)c(Cl)c3)s2)CC1", "values": [{"measurement": "IC50", "setting": "protein: Ectonucleotide pyrophosphatase/phosphodiesterase family member 2, PDB entry 3waw", "result": "580 nM (active)"}]}, {"smiles": "CN1CCN(c2nc(O)c(Cc3ccc(Cl)c(Cl)c3)s2)CC1", "values": [{"measurement": "IC50", "setting": "protein: Ectonucleotide pyrophosphatase/phosphodiesterase family member 2, PDB entry 3wav", "result": "180 nM (active)"}]}, {"smiles": "c1ccc2c(c1)[nH]c1cncnc12", "values": [{"measurement": "IC50", "setting": "protein: DUAL SPECIFICITY PROTEIN KINASE TTK, PDB entry 4bi0", "result": "58600 nM (active)"}]}, {"smiles": "Cc1cccc(Cc2nn(C(C)(C)C)c3ncnc(N)c23)c1", "values": [{"measurement": "IC50", "setting": "protein: Proto-oncogene tyrosine-protein kinase Src, PDB entry 4lgg", "result": "3 nM (active)"}]}, {"smiles": "O=CN1CCN(c2nc(-c3ccccc3)ns2)CC1", "values": [{"measurement": "IC50", "setting": "protein: Fatty-acid amide hydrolase 1, PDB entry 4hbp", "result": "3.8 nM (active)"}]}, {"smiles": "N=CCNC(=O)[C@@H]1C[C@@H](S(=O)(=O)c2ccccc2)C[C@H]1C(=O)N1CCOCC1", "values": [{"measurement": "IC50", "setting": "protein: CATHEPSIN S, PDB entry 4bsq", "result": "0.7 nM (active)"}]}, {"smiles": "C=C1CC[C@@H](O[C@H]2C[C@@](O)([C@H](C)NC(=O)c3[nH]c(C)c(Cl)c3Cl)[C@H](O)[C@@H](C)O2)[C@@H]2C=C[C@H](C)[C@H](/C(O)=C3/C(=O)[C@H](C(C)C)N([C@@H]4O[C@@H](C)[C@@H](OC(N)=O)[C@@H](OC(C)=O)[C@H]4OC)C3=O)[C@@H]12", "values": [{"measurement": "IC50", "setting": "protein: DNA GYRASE SUBUNIT B GyrB24, PDB entry 4urm", "result": "9 nM (active)"}, {"measurement": "IC50", "setting": "protein: DNA TOPOISOMERASE IV, B SUBUNIT ParE43, PDB entry 4url", "result": "500 nM (active)"}]}, {"smiles": "C/C=C\\NC(=O)Nc1nc2cc(-c3cccnc3)c(=O)n(CCC(C)C)c2s1", "values": [{"measurement": "IC50", "setting": "protein: Topoisomerase IV subunit B, PDB entry 4mot", "result": "50 nM (active)"}]}, {"smiles": "COc1cc(-c2n[nH]c3ccc(C[C@@H](C#N)C(=O)NC(C)(C)CO)cc23)cc(OC)c1OC", "values": [{"measurement": "IC50", "setting": "protein: Ribosomal protein S6 kinase alpha-3 (T493M muation), PDB entry 4jg8", "result": "2.5 nM (active)"}]}, {"smiles": "O=C1N=Nc2nnc(-c3c(-c4ccccc4)nn4ccccc34)cc21", "values": [{"measurement": "IC50", "setting": "protein: Insulin receptor (K1278N mutation), PDB entry 4ibm", "result": "1800 nM (active)"}]}, {"smiles": "Cc1ccccc1S(=O)(=O)N(CCN(Cc1cncn1C)c1ccc(C=N)cc1)CC1CCN(C(=O)OC(C)(C)C)CC1", "values": [{"measurement": "IC50", "setting": "protein: CaaX farnesyltransferase alpha subunit Ram2, PDB entry 4lnb", "result": "275 nM (active)"}]}, {"smiles": "COc1ccccc1-c1noc2nc(C)[nH]c(=O)c12", "values": [{"measurement": "IC50", "setting": "protein: Class III chitinase ChiA1, PDB entry 4tx6", "result": "2600 nM (active)"}]}, {"smiles": "CC[C@H](C)[C@H](NC(=O)[C@@H](c1cc(Cl)cc(Cl)c1)N(C)C)C(=O)NCc1ccnc(C=N)n1", "values": [{"measurement": "IC50", "setting": "protein: Protease AVP8, PDB entry 4pis", "result": "60 nM (active)"}]}, {"smiles": "COc1ccc([C@]2(C)CCSC(N)N2)cc1", "note": "(stereo not given in full)", "values": [{"measurement": "IC50", "setting": "protein: BETA-SECRETASE 1, PDB entry 4bek", "result": "41200 nM (active)"}]}, {"smiles": "O[P+](O)(O)C(Nc1ncnc2sc(-c3ccc(C4C=C4)cc3)cc12)[P+](O)(O)O", "values": [{"measurement": "IC50", "setting": "protein: Farnesyl pyrophosphate synthase, human FPPS, PDB entry 4l2x", "result": "39 nM (active)"}]}, {"smiles": "Cc1ccc(-c2cc3c(NC([P+](O)(O)O)[P+](O)(O)O)ncnc3s2)cc1", "values": [{"measurement": "IC50", "setting": "protein: Farnesyl pyrophosphate synthase, human FPPS, PDB entry 4jvj", "result": "22 nM (active)"}]}]}
